Each structure is given as a SMILES string. Several values for one entry are separate records, joined by “and”; a condition that tells them apart may be missing. Equal values may be shown once. Records with an inconclusive call do not appear. Activity calls are given as the source filed them. Rule for the calls, unless noted: active = hit-call score of the fitted dose curve at least 0.9, where 1 is the maximum; inconclusive = response in the unintended direction; inactive = score below 0.9.

Our source for the AC50 and outcome values is PubChem BioAssay (EPA / NIEHS).

For test [1], the system named is Thyroperoxidase (TPO), gene 54314. The experiment in a line: CCTE_Simmons_AUR_rTPO: CCTE's Amplex UltraRed Assay for Thyroperoxidase (TPO) Inhibition, Simmons Lab (AID 2283662).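 For AC50: potency for loss of signal meaning inhibition of peroxidase activity.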 In short, it runs like this: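 Rat thyroid microsomes (5 ug protein) with 25 uM Amplex UltraRed and 300 uM H2O2 in 200 mM phosphate buffer, 30 min at 37C in dark; fluorescence 544/590 nm. Eight concentrations, 5 nM–87.5 uM final, 0.5% DMSO, triplicate biological replicates.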

Test [2] can be described thus: CCTE_Simmons_CellTiterGLO_HEK293T: Viability Assessment in CCTE's Assays for Thyroperoxidase (TPO) Inhibition, Simmons Lab (AID 2283665).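 For AC50: cells exposed to compound for 24 h before readout; actives reduce ATP signal below DMSO vehicle meaning cytotoxicity.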 A digest of the protocol:
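ATP depletion measured in HEK293T cells after 24 h dosing (8 concentrations, 5 nM–87.5 uM final; DMSO 0.5%) using CellTiter-Glo luminescence; curves fit for loss of signal against DMSO baseline.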
Background: Cellular ATP, detected with luciferase, serves as a proxy for viable cell number.

Test [3] in a line: Tanguay_ZF_120hpf_TR_legacy: (Legacy) Oregon State University Tanguay Lab 120 Hour Post-fertilization zebrafish Assay for Touch Response (AID 2283667). In short, it runs like this: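 Readout is presence or absence of touch response in 120 hpf zebrafish larvae, assessed by brightfield observation after continuous static exposure at 28C. Final vehicle was 0.64% (vol/vol) DMSO.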

Read-out in test [4]: sulfotransferase (SULT2A), SULT2A1 (gene 6822)
The experiment in a line: CLD_SULT2A_6hr: CellzDirect (CLD) Gene Expression Assay for sulfotransferase (SULT2A) at 6 hours (AID 2283669).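 Note: hits raise transcript level above the DMSO vehicle baseline.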 A digest of the protocol:
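Measured 6 h after dosing, SULT2A1 mRNA in human hepatocyte lysates was quantified by S1 nuclease protection with chemiluminescent detection. Increases fitted against 0.2% DMSO vehicle baseline; phase-contrast cytotoxicity recorded yes/no.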

Read-out in test [5]: glucuronosyltransferase (UGT1A1), UGT1A1 (gene 54658)
The experiment in a line: CLD_UGT1A1_6hr: CellzDirect (CLD) Gene Expression Assay for glucuronosyltransferase (UGT1A1) at 6 hours (AID 2283672). A digest of the protocol: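 UGT1A1 mRNA induction, read by quantitative nuclease protection assay, 6 h after dosing primary human hepatocytes (two donors, 0.2% DMSO vehicle). Gain of signal fitted relative to vehicle.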

The nature of test [6]: CCTE_Padilla_ZF_144hpf_TERATOSCORE: (Legacy) CCTE's 144 Hour Post-fertilization zebrafish Assay Teratoscore, Padilla Lab (AID 2283679; active = hit-call score of the fitted dose curve at least 0.9, where 1 is the maximum; inactive = score below 0.9;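 for AC50: zebrafish embryos with chorions exposed by immersion from 6-8 hpf to 5 dpf with daily renewal; teratogenicity score from eye scoring of death hatching and malformations at 144 hpf; higher score means more developmental defects relative to DMSO baseline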). A digest of the protocol: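 Larvae scored by eye at 144 hpf for death, hatching and malformations after a day in clean Hanks'. Before that, daily-renewed exposure at 80 uM (0.4% DMSO, 26C) from roughly 6-8 hpf through 5 dpf, 4 embryos per chemical.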

Read-out in test [7]: Cytochrome P450 2B6 (Homo sapiens) (UniProt P20813)
The experiment in a line: CLD_CYP2B6_24hr: CellzDirect (CLD) Gene Expression Assay for xenobiotic metabolism (CYP2B6) at 24 hours (AID 2283686). In short, it runs like this: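 qNPA chemiluminescent measurement of mRNA at 24 hours in human primary hepatocyte cultures from two donor preparations, with daily fresh dosing and 0.2% DMSO vehicle as baseline. Morphology-based cytotoxicity flagged yes/no.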

Read-out in test [8]: alkyl and aryl transferase (GSTA2), GSTA2 (gene 2939)
The experiment in a line: CLD_GSTA2_6hr: CellzDirect (CLD) Gene Expression Assay for alkyl and aryl transferase (GSTA2) at 6 hours (AID 2283666). A digest of the protocol:
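GSTA2 transcript induction at 6 h, quantified by nuclease protection (qNPA) with chemiluminescent detection, in human liver primary hepatocytes exposed to several compound concentrations with 0.2% DMSO as baseline; phase-contrast morphology annotated apparent cytotoxicity.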

The nature of test [9]: CLD_ACTIN_24hr: CellzDirect (CLD) Gene Expression Assay for Baseline Control (Actin) at 24 hours (AID 2283670). In short, it runs like this: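 This 24 h qNPA (S1 nuclease protection, chemiluminescence) actin transcript readout in cultured human liver primary cells serves as baseline control. Signal is fitted upward relative to 0.2% DMSO; chemicals tested at multiple concentrations across two donor preparations.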

Read-out in test [10]: ABC Transporter (ABCB11), ABCB11 (gene 8647)
The experiment in a line: CLD_ABCB11_24hr: CellzDirect (CLD) Gene Expression Assay for ABC Transporter (ABCB11) at 24 hours (AID 2283674; active = hit-call score of the fitted dose curve at least 0.9, where 1 is the maximum; inactive = score below 0.9). A digest of the protocol:
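ABCB11 transcript was quantified by qNPA chemiluminescence in cultured human liver hepatocytes 24 hours after dosing. Fresh dosing solutions were applied on consecutive days, against a 0.2% DMSO vehicle. Cytotoxicity was noted by phase-contrast morphology.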

Read-out in test [11]: Broad substrate specificity ATP-binding cassette transporter ABCG2 (Homo sapiens) (UniProt Q9UNQ0)
The experiment in a line: CLD_ABCG2_24hr: CellzDirect (CLD) Gene Expression Assay for ABC Transporter (ABCG2) at 24 hours (AID 2283685). A digest of the protocol:
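ABCG2 mRNA induction, read as gain of chemiluminescent signal over 0.2% DMSO, was measured by quantitative nuclease protection at 24 h. Cultured human liver hepatocytes were given fresh dosing solutions of test chemicals at several concentrations each day.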

Read-out in test [12]: xenobiotic metabolism (CYP2C9), CYP2C9 (gene 1559)
The experiment in a line: CLD_CYP2C9_6hr: CellzDirect (CLD) Gene Expression Assay for xenobiotic metabolism (CYP2C9) at 6 hours (AID 2283664). In short, it runs like this: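 Readout is qNPA chemiluminescence of CYP2C9 mRNA, taken 6 h after dosing of cultured human liver primary cells at several concentrations. Activity is the increase over 0.2% DMSO baseline. Morphology-based cytotoxicity flagged yes/no.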

Read-out in test [13]: Cytochrome P450 2C19 (Homo sapiens) (UniProt P33261)
The experiment in a line: CLD_CYP2C19_6hr: CellzDirect (CLD) Gene Expression Assay for xenobiotic metabolism (CYP2C19) at 6 hours (AID 2283678). A digest of the protocol: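 CYP2C19 transcript induction was quantified by quantitative nuclease protection assay with chemiluminescent read-out, 6 h after dosing. Cells were primary human hepatocytes from two donor preparations, given fresh dosing solutions daily in 0.2% DMSO vehicle. Activity was relative to DMSO.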

Read-out in test [14]: Cytochrome P450 2C9 (Homo sapiens) (UniProt P11712)
The experiment in a line: CLD_CYP2C9_24hr: CellzDirect (CLD) Gene Expression Assay for xenobiotic metabolism (CYP2C9) at 24 hours (AID 2283688). In short, it runs like this: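 Induction of CYP2C9 mRNA was quantified by quantitative nuclease protection assay (chemiluminescence), gain of signal versus 0.2% DMSO vehicle, 24 h after dosing. Human primary hepatocytes (two donors) received fresh chemical daily at multiple concentrations; morphology-based cytotoxicity flagged yes/no.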

Read-out in test [15]: xenobiotic metabolism (CYP1A2), CYP1A2 (gene 1544)
The experiment in a line: CLD_CYP1A2_24hr: CellzDirect (CLD) Gene Expression Assay for xenobiotic metabolism (CYP1A2) at 24 hours (AID 2283683). A digest of the protocol: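 CYP1A2 mRNA induction measured by quantitative nuclease protection (chemiluminescent) in human primary hepatocytes 24 h after multi-concentration chemical dosing with daily fresh solutions. DMSO (0.2%) baseline; positive-direction fitting; morphology-based cytotoxicity noted.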

Read-out in test [16]: xenobiotic metabolism (CYP1A2), CYP1A2 (gene 1544)
The experiment in a line: CLD_CYP1A2_6hr: CellzDirect (CLD) Gene Expression Assay for xenobiotic metabolism (CYP1A2) at 6 hours (AID 2283663).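 Note: potency is for induction meaning a rise in mRNA above DMSO.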 In short, it runs like this: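 mRNA levels quantified by quantitative nuclease protection assay with chemiluminescence, 6 h after dosing human primary hepatocyte cultures (two donors) across several concentrations, vehicle 0.2% DMSO. Induction fitted upward versus DMSO; phase-contrast cytotoxicity annotated.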

Read-out in test [17]: xenobiotic metabolism (CYP1A1), CYP1A1 (gene 1543)
The experiment in a line: CLD_CYP1A1_24hr: CellzDirect (CLD) Gene Expression Assay for xenobiotic metabolism (CYP1A1) at 24 hours (AID 2283673). In short, it runs like this: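 Transcript levels were read at 24 h by qNPA chemiluminescence in human liver primary cells. Cells got daily fresh dosing at multiple concentrations (vehicle 0.2% DMSO). Induction fitted upward against DMSO; phase-contrast cytotoxicity annotated.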

Broad substrate specificity ATP-binding cassette transporter ABCG2 (Homo sapiens), sequence (Q9UNQ0 whole entry, looked up): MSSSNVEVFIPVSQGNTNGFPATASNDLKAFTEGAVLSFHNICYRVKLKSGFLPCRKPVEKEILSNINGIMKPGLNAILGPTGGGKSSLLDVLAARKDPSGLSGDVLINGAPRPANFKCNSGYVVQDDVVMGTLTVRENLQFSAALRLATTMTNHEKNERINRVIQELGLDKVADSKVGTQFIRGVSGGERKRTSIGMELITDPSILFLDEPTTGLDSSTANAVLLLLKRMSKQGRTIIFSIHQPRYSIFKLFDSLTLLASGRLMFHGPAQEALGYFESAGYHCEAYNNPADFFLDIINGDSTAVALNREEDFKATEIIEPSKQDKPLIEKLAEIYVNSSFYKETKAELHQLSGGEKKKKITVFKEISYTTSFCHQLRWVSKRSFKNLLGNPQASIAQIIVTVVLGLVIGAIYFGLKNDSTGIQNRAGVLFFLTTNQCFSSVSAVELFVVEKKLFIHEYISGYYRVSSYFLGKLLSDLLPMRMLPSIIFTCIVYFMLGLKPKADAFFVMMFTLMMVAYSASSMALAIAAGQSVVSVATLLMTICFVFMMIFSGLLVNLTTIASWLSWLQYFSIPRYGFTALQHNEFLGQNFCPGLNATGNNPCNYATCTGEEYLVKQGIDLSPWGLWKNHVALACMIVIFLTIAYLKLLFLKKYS
Cytochrome P450 2C19 (Homo sapiens), sequence (P33261 whole entry, looked up): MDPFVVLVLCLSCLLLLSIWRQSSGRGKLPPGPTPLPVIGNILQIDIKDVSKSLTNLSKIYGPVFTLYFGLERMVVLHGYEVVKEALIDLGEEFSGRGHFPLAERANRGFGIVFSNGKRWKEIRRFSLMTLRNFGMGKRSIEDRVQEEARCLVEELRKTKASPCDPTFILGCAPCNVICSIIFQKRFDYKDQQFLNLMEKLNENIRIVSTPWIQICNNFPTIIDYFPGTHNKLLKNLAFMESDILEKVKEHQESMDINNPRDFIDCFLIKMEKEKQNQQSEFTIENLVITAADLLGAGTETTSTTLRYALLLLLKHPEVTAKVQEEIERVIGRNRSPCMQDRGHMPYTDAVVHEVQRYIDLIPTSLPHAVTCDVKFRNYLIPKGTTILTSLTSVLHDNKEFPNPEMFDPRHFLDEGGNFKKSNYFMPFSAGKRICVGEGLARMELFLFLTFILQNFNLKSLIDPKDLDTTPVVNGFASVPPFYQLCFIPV

With `CON(C)C(=O)Nc1ccc(Cl)c(Cl)c1`, the AC50 (in general, the midpoint of the concentration-response curve, whichever way the signal moves) was 35 µM (active) in [1], 60.1 µM (active) in test [6] and 0.735 µM (active) in test [7]. Moreover, the outcome in test [2], in [3], in [4] and in [5] was inactive.

On to `CN(C)C(=S)SSC(=S)N(C)C`, for which the call in [1], in [8], in [9], in test [10] and in [11] was inactive. Moreover, the AC50 in test [2] is 40.2 µM (active); in test [3], 3.26 µM (active); in test [6], 0.0128 µM (active).

Regarding `COc1nc(NC(C)C)nc(NC(C)C)n1`, the outcome in test [12], in test [8], in test [3], in test [4], in test [9] and in [13] was inactive. Moreover, the molecule was called inactive in test [6], in test [11], in [7] and in test [14].

Take `COP(=S)(OC)Oc1nc(Cl)c(Cl)cc1Cl`: the AC50 in test [1] was 4.62 µM (active); in test [2], 85.6 µM (active); in test [3], 97.7 µM (active); in test [6], 34.7 µM (active); in test [15], 4.43 µM (active); in test [7], 5.02 µM (active). Further, the molecule was called inactive in test [12], in [4], in test [10], in test [11] and in test [14].

Take `COc1cnc(OC)n2nc(NS(=O)(=O)c3c(OCC(F)F)cccc3C(F)(F)F)nc12`: in test [16], the AC50 was 0.255 µM (active). Also, the molecule was classed as inactive in [12], in [4], in [9], in test [13], in test [6] and in test [11]. Also, in test [7], the call was inactive.

Regarding `O=C(Nc1ccccc1)Nc1ccnc(Cl)c1`, the AC50 in test [1] was 27.6 µM (active); in [16] it was 8.16 µM (active); in test [2], 53.8 µM (active); in [6], 66 µM (active); in test [7], 8.15 µM (active). The outcome in test [8] and in test [3] was inactive.

On to `COC(=O)N(OC)c1ccccc1COc1ccn(-c2ccc(Cl)cc2)n1`, for which the molecule was called inactive in test [12], in test [8], in test [3], in [4], in test [9] and in test [13]. Further, the outcome in [11], in test [7] and in test [14] was inactive. Further, the AC50 in test [17] was 1.9 µM (active); in [10], 6.18 µM (active); in [6], 0.192 µM (active).

Consider `CCCN(CCC)c1c([N+](=O)[O-])cc(S(N)(=O)=O)cc1[N+](=O)[O-]`, for which the call in test [1], in test [12], in test [3], in test [4], in test [10] and in test [14] was inactive. In addition, the AC50 in test [2] is 27.1 µM (active) [middle of 5 runs]; in test [6], 15.8 µM (active) and 15.6 µM (active).

Take `Cc1cc(Cl)ccc1OCC(=O)O`: the outcome in test [12], in test [8], in test [3], in test [4], in test [13] and in test [6] was inactive. Besides, the outcome in test [11], in [7] and in test [14] was inactive.

Take `Oc1ccccc1-c1ccccc1`: the AC50 in [1] was 35.2 µM (active); in test [2] it was 97.1 µM (active); in test [6], 53.4 µM (active); in test [7], 6.24 µM (active). Moreover, the molecule was called inactive in [12], in test [8], in test [3], in [9], in test [10] and in test [11]. The molecule was called inactive in test [14].
